# The campaign covered roughly 39,000 compounds. About 1,500 (3.8%) were called active. Many of the other results were omitted from the sample, so actives are more common in it than they were.
# System: HSkMC (human skeletal muscle cells)
# Test: cytotoxicity call (relative viability < 0.9)
# Conditions: 10 µM
row,Compound,cytotoxicity call
1,C[C@@H]1CC[C@@]2(OC1)O[C@H]1C[C@H]3[C@H]4C[C@@H](O)[C@H]5C[C@@H](O[C@@H]6O[C@H](CO)[C@H](O[C@@H]7O[C@H](CO)[C@@H](O)[C@H](O[C@@H]8OC[C@@H](O)[C@H](O)[C@H]8O)[C@H]7O[C@@H]7O[C@H](CO)[C@@H](O[C@@H]8O[C@H](CO)[C@@H](O)[C@H](O)[C@H]8O)[C@H](O)[C@H]7O)[C@H](O)[C@H]6O)CC[C@]5(C)[C@@H]4CC[C@]3(C)[C@H]1[C@@H]2C,active
2,C[C@H]1CN([C@@H](C)CO)S(=O)(=O)c2ccc(C#CC3CC3)cc2O[C@H]1CN(C)Cc1ccc(F)cc1,inactive
3,C[C@H](CO)N1C[C@H](C)[C@H](CN(C)C(=O)c2ccccc2)OCCCC[C@H](C)Oc2ccc(NS(=O)(=O)c3ccccc3)cc2C1=O,inactive
4,COc1ccc(NC(=O)N(C)C[C@H]2OCCCC[C@@H](C)Oc3ccc(NS(=O)(=O)c4ccc(Cl)cc4)cc3C(=O)N([C@@H](C)CO)C[C@H]2C)cc1,inactive
5,C[C@@H]1CN([C@H](C)CO)C(=O)c2cccc(NC(=O)CCCCCC(=O)Nc3ccccc3N)c2O[C@H]1CN(C)C(=O)Nc1ccccc1,inactive
6,C=CCOC(=O)[C@@H]1[C@H]2C(=O)O[C@H](c3ccccc3)[C@H](c3ccccc3)N2[C@H](c2ccccc2OCCO)[C@@]12C(=O)Nc1ccc(I)cc12,inactive
7,Cc1ccc(S(=O)(=O)Nc2ccc3c(c2)C(=O)N([C@H](C)CO)C[C@@H](C)[C@H](CN(C)S(=O)(=O)c2ccc(F)cc2)OCCCC[C@@H](C)O3)cc1,inactive
8,CCN1C(=O)[C@H]2[C@H]3[C@H](O)[C@H](O)C/C(=N\OC[C@@H](O)COCc4ccco4)[C@@H]3CC[C@H]2C1=O,inactive
9,C=CCC[C@H](Cc1ccc(F)cc1)C(=O)O[C@H](CNC(=O)[C@@H](CC=C)CC(=O)N[C@@H](CO)Cc1ccccc1)c1ccccc1,inactive
10,C[C@H](CO)N1C[C@H](C)[C@H](CN(C)S(=O)(=O)c2cn(C)cn2)Oc2c(NC(=O)c3cnccn3)cccc2C1=O,inactive
11,COc1cc(C=CC(=O)N2CCCCCCC2)cc(OC)c1OC,inactive
12,Oc1c(Cl)cc(Cl)c2cccnc12,inactive
13,COc1ccc(S(=O)(=O)Nc2ccc3c(c2)C(=O)N([C@@H](C)CO)C[C@@H](C)[C@H](CN(C)S(=O)(=O)c2ccc(F)cc2)O3)cc1,inactive
14,C[C@H](CO)N1C[C@H](C)[C@H](CN(C)C(=O)c2cnccn2)Oc2cc(Br)ccc2S1(=O)=O,inactive
15,Cc1cc(C(=O)Nc2cccc3c2O[C@H](CN(C)C(=O)Nc2c(C)noc2C)[C@H](C)CN([C@@H](C)CO)C3=O)n(C)n1,inactive
16,C[C@H]1CN([C@@H](C)CO)C(=O)Cc2cc(NC(=O)Cc3ccccc3)ccc2O[C@@H]1CN(C)S(=O)(=O)c1ccc(F)cc1,inactive
17,Cc1ccc(S(=O)(=O)N(C)C[C@H]2Oc3ccc(NS(=O)(=O)c4c(C)noc4C)cc3CC(=O)N([C@H](C)CO)C[C@@H]2C)cc1,inactive
18,C[C@H](CO)N1C[C@H](C)[C@H](CN(C)CC2CCCCC2)OCCCC[C@H](C)Oc2ccc(NC(=O)Nc3ccc(C(F)(F)F)cc3)cc2C1=O,active
19,C[C@@H]1CN([C@@H](C)CO)C(=O)c2cc(NC(=O)NC3CCCCC3)ccc2O[C@@H](C)CCCCO[C@H]1CN(C)C(=O)Nc1ccc2c(c1)OCO2,active
20,CN(C)CC#Cc1ccc([C@H]2[C@@H](CO)N3CCCCN(C(=O)CN(C)C)C[C@H]23)cc1,inactive
21,Nn1c(-c2ccncc2)nncc1=O,inactive
22,CC(C)Nc1ncnc(N)c1[N+](=O)[O-],inactive
23,CO/N=C(\C(=O)N[C@@H]1C(=O)N2C(C(=O)O)=C(C)CS[C@H]12)c1csc(N)n1,inactive

row,Compound,cytotoxicity call
1,Cc1ccc(S(=O)(=O)Nc2ccc3c(c2)C(=O)N([C@@H](C)CO)C[C@@H](C)[C@@H](CN(C)Cc2ccc(Cl)c(Cl)c2)OCCCC[C@@H](C)O3)cc1,active
2,C[C@@H]1CN([C@H](C)CO)C(=O)c2cc(NS(=O)(=O)c3ccc(F)cc3)ccc2O[C@H]1CN(C)Cc1ccc(-c2ccccc2)cc1,inactive
3,Cc1noc(C)c1NC(=O)Nc1cccc2c1O[C@H](CN(C)Cc1ccc(Oc3ccccc3)cc1)[C@@H](C)CN([C@H](C)CO)C2=O,inactive
4,C[C@@H]1CN([C@H](C)CO)S(=O)(=O)c2ccc(C3=CCCC3)cc2O[C@H]1CN(C)S(=O)(=O)c1cn(C)cn1,inactive
5,CCS(=O)(=O)NCC[C@@H]1CC[C@@H](NC(=O)Cc2ccccn2)[C@H](CO)O1,inactive
6,O=C(NCc1ccccc1)[C@@]1(CCS(=O)(=O)c2ccccc2)COC(c2ccc(OCCCO)cc2)=N1,inactive
7,C[C@H](CO)N1C[C@H](C)[C@@H](CN(C)C(=O)C2CCOCC2)Oc2ncc(-c3cccc(C#N)c3)cc2C1=O,inactive
8,C[C@H]1CN([C@@H](C)CO)C(=O)c2cc(NC(=O)CCN3CCOCC3)ccc2O[C@H]1CN(C)S(=O)(=O)c1ccc(F)cc1,inactive
9,O=C(O[C@@H]1O[C@@H]2COC(=O)c3cc(Oc4c(C(=O)O)cc(O)c(O)c4O)c(O)c(O)c3-c3c(cc(O)c(O)c3O)C(=O)O[C@H]2[C@H](OC(=O)c2cc(O)c(O)c(O)c2)[C@H]1OC(=O)c1cc(O)c(O)c(O)c1)c1cc(O)c(O)c(O)c1,inactive
10,C[C@H]1CN([C@@H](C)CO)C(=O)Cc2cc(NC(=O)Nc3ccc(C(F)(F)F)cc3)ccc2O[C@H]1CN(C)Cc1ccc(C(=O)O)cc1,inactive
11,COc1ccc(NC(=O)Nc2ccc3c(c2)C(=O)N([C@H](C)CO)C[C@@H](C)[C@@H](CN(C)Cc2ccc(Oc4ccccc4)cc2)O3)cc1,inactive
12,C[C@@H]1CCCCO[C@H](CN(C)Cc2ccc(C(=O)O)cc2)[C@H](C)CN([C@@H](C)CO)C(=O)c2cc(NS(=O)(=O)c3ccc(F)cc3)ccc2O1,inactive
13,O=C(OC[C@H]1O[C@@H](OC(=O)c2cc(O)c(O)c(O)c2)[C@H](OC(=O)c2cc(O)c(O)c(O)c2)[C@@H](OC(=O)c2cc(O)c(O)c(O)c2)[C@@H]1OC(=O)c1cc(O)c(O)c(O)c1)c1cc(O)c(O)c(O)c1,active
14,C[C@H]1CN([C@@H](C)CO)C(=O)c2cc(NS(=O)(=O)c3ccc(Cl)cc3)ccc2O[C@@H]1CN(C)Cc1ccc(Oc2ccccc2)cc1,active
15,C[C@@H]1CN([C@H](C)CO)C(=O)Cc2cc(NC(=O)Nc3ccc(C(F)(F)F)cc3)ccc2O[C@@H]1CN(C)Cc1ccc(Cl)c(Cl)c1,active
16,COC(=O)[C@@]12CCC(C)(C)C[C@@H]1[C@@H]1C(=O)C=C3[C@]4(C)C=C(C#N)C(=O)C(C)(C)[C@H]4CC[C@]3(C)[C@@]1(C)CC2,active
17,C[C@H]1CCCCO[C@H](CN(C)Cc2ccccc2)[C@@H](C)CN([C@@H](C)CO)C(=O)c2cc(NC(=O)Nc3cccc4ccccc34)ccc2O1,active
18,O=C(N[C@@H](c1ccc(-c2ccccc2)cc1)c1cnccn1)C1CCN(Cc2ccc(Oc3ccccc3)cc2)CC1,inactive
19,CN(C)CC(=O)OCC(O)C(O)C(O)C(O)C(=O)[O-].[Na+] (centres undefined),inactive
20,C[C@@H]1CCCCO[C@@H](CN(C)S(=O)(=O)c2cccs2)[C@@H](C)CN([C@@H](C)CO)C(=O)c2cc(NC(=O)Nc3ccccc3)ccc2O1,inactive
21,Cc1ccc(S(=O)(=O)Nc2ccc3c(c2)CC(=O)N([C@@H](C)CO)C[C@@H](C)[C@@H](CN(C)Cc2ccc(C(F)(F)F)cc2)O3)cc1,active
22,C[C@@H]1CN([C@H](C)CO)C(=O)c2cccc(NC(=O)c3ccc(-c4nccs4)cc3)c2O[C@@H]1CN(C)C(=O)NC1CCCCC1,inactive
23,O=C(C[C@H]1CC[C@H]2[C@@H](COC[C@H](O)CN2C(=O)c2ccccc2)O1)N1CCOCC1,inactive

row,Compound,cytotoxicity call
1,C[C@@H]1O[C@H](O[C@H]2[C@H](OC(=O)[C@]34CCC(C)(C)C[C@@H]3C3=CC[C@@H]5[C@@]6(C)CC[C@H](O[C@@H]7O[C@@H](C)[C@H](O[C@@H]8OC[C@@H](O)[C@H](O)[C@H]8O)[C@@H](O)[C@H]7O)C(C)(C)[C@@H]6CC[C@@]5(C)[C@]3(C)C[C@@H]4O)OC[C@H](O)[C@H]2O)[C@H](O)[C@H](O)[C@H]1O[C@@H]1O[C@H](CO)[C@@H](O)[C@H](O)[C@H]1O,inactive
2,CC(=O)N1[C@H](CNC(=O)CN2CCOCC2)[C@@H](c2ccccc2)[C@@H]1CO,inactive
3,CCN(CC)CCOc1ccc2c(c1)C(=O)c1cc(OCCN(CC)CC)ccc1-2,inactive
4,C[C@H]1CN([C@@H](C)CO)C(=O)c2cccc(NS(=O)(=O)c3cccs3)c2O[C@@H]1CN(C)Cc1ccc(Oc2ccccc2)cc1,inactive
5,C[C@@H]1CCCCO[C@@H](CN(C)C(=O)c2ccccc2)[C@@H](C)CN([C@H](C)CO)C(=O)c2cc(NC(=O)NC3CCCCC3)ccc2O1,inactive
6,O=C(CN1C(=O)c2cccc3cccc(c23)C1=O)N1CCN(CCN2C(=O)[C@@H]3[C@@H](C2=O)[C@@H]2C=C[C@@H]3C2)CC1,inactive
7,CN(C)C(=O)c1cccc(-c2ccc3n(c2=O)C[C@H]2[C@H](CO)[C@@H](C(=O)NCC4CC4)N[C@@H]32)c1,inactive
8,Nc1ccc(NC(=O)CCN2CCOCC2)cc1,inactive
9,O=C(N[C@H]1CC[C@H](CC(=O)N2CCOCC2)O[C@H]1CO)c1ccc2c(c1)OCO2,inactive
10,CC1(C)C(=O)NCCN1C(=O)c1ccco1,inactive
11,O=C(C[C@H]1C[C@H]2c3cc(NC(=O)c4ccc5c(c4)OCO5)ccc3O[C@H]2[C@@H](CO)O1)NCc1cccnc1,inactive
12,CC(C)(C)c1cc(NC(=O)Nc2ccc(-c3cn4c(n3)sc3cc(OCCN5CCOCC5)ccc34)cc2)no1,active
13,C[C@H]1CN([C@@H](C)CO)C(=O)Cc2cc(NS(=O)(=O)c3ccc(Cl)cc3)ccc2O[C@@H]1CN(C)Cc1ccc(-c2ccccc2)cc1,inactive
14,C[C@@H]1CN([C@@H](C)CO)C(=O)c2cc(C#Cc3ccccc3F)cnc2O[C@@H]1CN(C)C(=O)Cc1cccnc1,inactive
15,C[C@H](CO)N1C[C@H](C)[C@@H](CN(C)C(=O)NC2CCCCC2)Oc2c(NC(=O)Nc3ccc(C(F)(F)F)cc3)cccc2C1=O,inactive
16,C[C@@H]1CN([C@@H](C)CO)C(=O)c2cc(NC(=O)Cc3cn(C)c4ccccc34)ccc2O[C@H]1CN(C)Cc1ccc(C(=O)Nc2ccccc2N)cc1,inactive
17,C[C@@H]1CN([C@@H](C)CO)C(=O)c2cccc(NC(=O)Nc3cccc4ccccc34)c2O[C@@H]1CN(C)Cc1ccc(Cl)c(Cl)c1,inactive
18,C[C@@H]1CN([C@@H](C)CO)S(=O)(=O)c2ccc(C#C[C@@H](C)O)cc2O[C@@H]1CN(C)C(=O)c1ccncc1,inactive
19,COc1ccc(CN(CCN(C)C)c2ccccn2)cc1.O=C(O)C=CC(=O)O,inactive
20,NCc1ccccc1-c1ccsc1,inactive
21,COc1ccc(NC(=O)Nc2ccc3c(c2)C(=O)N([C@@H](C)CO)C[C@@H](C)[C@@H](CN(C)Cc2ccc(C(F)(F)F)cc2)OCCCC[C@H](C)O3)cc1,inactive
22,COc1cc(N2CCC(N3CCN(C)CC3)CC2)ccc1Nc1ncc(Cl)c(Nc2ccccc2S(=O)(=O)C(C)C)n1,active
23,CO[C@@H]1CN(C)C(=O)c2ccc(NS(=O)(=O)c3cccc(C)c3)cc2OC[C@@H](C)N(Cc2cc(F)ccc2F)C[C@H]1C,inactive
